In PubChem BioAssay (NCATS):
Results filed as inconclusive are left out. Where a call stands in place of a potency, no number is given. Active and inactive are the calls of the source. Unless noted, calls follow the shape of the dose curve; as a rule, active = well fitted curve in the direction sought with a large enough effect; inconclusive = small, poorly fitted or top-dose-only effect, or another doubt; inactive = no such curve, though single readings can be large; an effect the other way counts as inactive or inconclusive.

What was measured:
[1] = target: Luciferin 4-monooxygenase (Photinus pyralis) (UniProt P08659); experiment: Biochemical firefly luciferase enzyme assay for NPC (AID 624030);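 also: purified P. pyralis luciferase at 10 nM with luciferin and ATP substrate; series mostly up to about 59 µM; nearly all actives have a fitted effect of over 70% in size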
How it was run: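 Counter-screen for direct inhibition of the luciferase enzyme by approved-drug library compounds, run at 10 nM enzyme in 50 mM Tris acetate (final). Luminescence was read within 5 min of enzyme-buffer addition and normalized to PTC124 versus DMSO (0%).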

[2] = S16 Schwann cell viability assay (CellTiter-Glo assay) (AID 624031); also: nearly all actives have a fitted effect of over 70% in size; also: potency is read from the fitted curve at half-maximal effect
How it was run: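 Rat S16 Schwann cells without reporter constructs received compound or DMSO for 24 h at 37 °C under 5% CO2. Cellular ATP was then quantified by CellTiter-Glo luminescence, with vehicle wells defined as 0% activity and cell-free wells as reference.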

[3] = S16 Schwann cell PMP22 intronic element firefly luciferase assay (AID 624032); also: nearly all actives have a fitted effect of over 30% in size; also: potency is read from the fitted curve at half-maximal effect
How it was run: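 Rat S16 Schwann cells stably carrying a PMP22 intronic element-driven Fluc reporter were seeded overnight, then exposed to compounds for 24 h at 37 °C. Luminescence was normalized to PTC124 (positive control) and DMSO (0% activity).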

[4] = target: Glutaminase kidney isoform, mitochondrial (Homo sapiens) (UniProt O94925); experiment: qHTS for Inhibitors of Glutaminase (GLS): LOPAC Validation (AID 624146); also: nearly all actives have a fitted effect of over 60% in size; also: potency is read from the fitted curve at half-maximal effect
How it was run: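 Assay buffer: 45 mM KH2PO4 pH 8.2, 0.02% Tween-20. hKGA acts on L-glutamine (1 mM solution added); product glutamate is reported by an oxidase/peroxidase Amplex Red coupling, with fluorescence taken at baseline and 30 min.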

[5] = qHTS of Trypanosoma Brucei Inhibitors: LOPAC Validation (AID 624147)
How it was run: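 ADP (130 uM final) triggers the TbPYK reaction after compound addition; incubation is 45 min at room temperature. Kinase-Glo Plus is then added and luminescence imaged. Normalized data are fitted to concentration-effect curves.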

[6] = target: Glucagon-like peptide 1 receptor (Homo sapiens) (UniProt P43220); experiment: qHTS of GLP-1 Receptor Agonists: LOPAC Validation (AID 624148);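 also: higher luminescence signal means agonism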
How it was run: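 HEK293 cells stably co-expressing a cAMP-responsive luciferase reporter and a hypersensitive GLP-1R were plated 12 h at 37 °C and exposed to compounds for 4-6 hr at 37 °C, 5% CO2. Luminescence was read 12 min after adding detection reagent.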

[7] = qHTS of Nrf2 Activators: LOPAC Validation (AID 624149)
How it was run: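 ARE reporter activation measured in AREc32 firefly luciferase cells after 24 hr compound exposure; Steady-Glo luminescence.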

[8] = HTS Assay for Allosteric Antagonists of the Human D2 Dopamine Receptor: Hit Validation in HTRF (AID 624455);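 also: stable D1 dopamine receptor cell line scored for blocking the D1 response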
How it was run: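 Signal from an HTRF read-out in D1-expressing stable cells gave hit activity as inhibition of the D1 response.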

[9] = target: Voltage-gated inwardly rectifying potassium channel KCNH2 (Homo sapiens) (UniProt Q12809); experiment: qHTS Assay for Small Molecule Inhibitors of the Human hERG Channel Activity (AID 588834);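 also: top concentration of the series differs between compounds; lower thallium flux fluorescence means stronger hERG block; nearly all actives have a fitted effect of over 50% in size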
How it was run: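 Measured: FluxOR fluorescence after thallium stimulation in U2OS cells transduced with hERG by baculovirus. Compounds pre-incubated around 10 min; medium Opti-MEM with 2% FCS. AC50 from Hill equation.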

[10] = S16 Schwann cell PMP22 intronic element beta-lactamase assay (AID 624044; calls by dose curve; also: nearly all actives have a fitted effect of over 15% in size; also: potency is read from the fitted curve at half-maximal effect)
How it was run: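 Rat S16 Schwann cells with beta-Lac driven by a PMP22 intronic element, compound-treated 24 h at 37 °C. LiveBLAzer FRET B/G read: 460 nm normalized to potassium clavulanate vs DMSO; 535 nm FRET as viability; concentration-effect curves classified.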

Chain of Glucagon-like peptide 1 receptor (Homo sapiens) (P43220 whole entry, looked up): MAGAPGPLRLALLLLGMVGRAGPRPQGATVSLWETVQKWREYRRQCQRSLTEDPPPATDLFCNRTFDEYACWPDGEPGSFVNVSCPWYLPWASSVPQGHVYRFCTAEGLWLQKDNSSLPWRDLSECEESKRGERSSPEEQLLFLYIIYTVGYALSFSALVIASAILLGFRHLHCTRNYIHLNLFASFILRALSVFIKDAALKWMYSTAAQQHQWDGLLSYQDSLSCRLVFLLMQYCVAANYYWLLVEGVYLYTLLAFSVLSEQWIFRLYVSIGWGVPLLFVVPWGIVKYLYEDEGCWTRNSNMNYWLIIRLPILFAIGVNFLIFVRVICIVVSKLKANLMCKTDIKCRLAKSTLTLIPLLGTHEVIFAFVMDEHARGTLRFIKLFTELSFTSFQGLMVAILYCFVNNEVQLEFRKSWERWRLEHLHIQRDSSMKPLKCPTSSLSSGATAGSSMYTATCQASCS
Chain of Glutaminase kidney isoform, mitochondrial (Homo sapiens) (O94925 whole entry, looked up, canonical isoform): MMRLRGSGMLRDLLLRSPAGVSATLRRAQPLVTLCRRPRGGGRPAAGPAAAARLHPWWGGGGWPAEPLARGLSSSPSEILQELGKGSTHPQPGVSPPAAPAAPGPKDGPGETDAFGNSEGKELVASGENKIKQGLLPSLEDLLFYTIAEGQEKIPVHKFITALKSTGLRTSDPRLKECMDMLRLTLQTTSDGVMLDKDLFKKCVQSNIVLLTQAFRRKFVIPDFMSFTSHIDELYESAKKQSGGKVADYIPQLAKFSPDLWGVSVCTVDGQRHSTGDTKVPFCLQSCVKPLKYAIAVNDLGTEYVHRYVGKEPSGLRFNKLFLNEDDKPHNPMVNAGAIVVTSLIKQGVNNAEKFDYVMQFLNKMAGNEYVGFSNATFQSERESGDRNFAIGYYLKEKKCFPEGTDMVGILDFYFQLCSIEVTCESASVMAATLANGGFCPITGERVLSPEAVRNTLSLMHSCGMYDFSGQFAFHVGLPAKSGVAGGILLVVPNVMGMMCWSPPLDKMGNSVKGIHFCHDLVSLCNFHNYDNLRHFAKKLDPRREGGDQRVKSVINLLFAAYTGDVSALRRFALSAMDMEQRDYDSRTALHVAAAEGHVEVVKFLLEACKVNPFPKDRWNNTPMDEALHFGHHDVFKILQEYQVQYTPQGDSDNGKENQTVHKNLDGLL
Chain of Luciferin 4-monooxygenase (Photinus pyralis) (P08659 whole entry, looked up): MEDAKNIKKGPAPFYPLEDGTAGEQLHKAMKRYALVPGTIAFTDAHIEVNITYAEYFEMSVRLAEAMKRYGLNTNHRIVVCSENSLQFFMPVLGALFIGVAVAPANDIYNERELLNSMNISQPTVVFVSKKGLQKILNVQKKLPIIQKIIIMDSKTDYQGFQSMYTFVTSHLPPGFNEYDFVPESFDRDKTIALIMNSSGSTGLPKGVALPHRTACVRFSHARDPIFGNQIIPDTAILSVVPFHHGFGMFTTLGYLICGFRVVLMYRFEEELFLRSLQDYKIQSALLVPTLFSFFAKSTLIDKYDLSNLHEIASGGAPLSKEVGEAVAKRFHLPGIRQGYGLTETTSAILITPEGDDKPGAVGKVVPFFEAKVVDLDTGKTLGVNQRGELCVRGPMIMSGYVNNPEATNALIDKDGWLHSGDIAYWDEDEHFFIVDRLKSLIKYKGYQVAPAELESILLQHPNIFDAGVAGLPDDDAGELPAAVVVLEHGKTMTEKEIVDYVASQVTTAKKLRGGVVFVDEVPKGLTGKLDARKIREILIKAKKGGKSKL
Chain of Voltage-gated inwardly rectifying potassium channel KCNH2 (Homo sapiens) (Q12809 whole entry, looked up): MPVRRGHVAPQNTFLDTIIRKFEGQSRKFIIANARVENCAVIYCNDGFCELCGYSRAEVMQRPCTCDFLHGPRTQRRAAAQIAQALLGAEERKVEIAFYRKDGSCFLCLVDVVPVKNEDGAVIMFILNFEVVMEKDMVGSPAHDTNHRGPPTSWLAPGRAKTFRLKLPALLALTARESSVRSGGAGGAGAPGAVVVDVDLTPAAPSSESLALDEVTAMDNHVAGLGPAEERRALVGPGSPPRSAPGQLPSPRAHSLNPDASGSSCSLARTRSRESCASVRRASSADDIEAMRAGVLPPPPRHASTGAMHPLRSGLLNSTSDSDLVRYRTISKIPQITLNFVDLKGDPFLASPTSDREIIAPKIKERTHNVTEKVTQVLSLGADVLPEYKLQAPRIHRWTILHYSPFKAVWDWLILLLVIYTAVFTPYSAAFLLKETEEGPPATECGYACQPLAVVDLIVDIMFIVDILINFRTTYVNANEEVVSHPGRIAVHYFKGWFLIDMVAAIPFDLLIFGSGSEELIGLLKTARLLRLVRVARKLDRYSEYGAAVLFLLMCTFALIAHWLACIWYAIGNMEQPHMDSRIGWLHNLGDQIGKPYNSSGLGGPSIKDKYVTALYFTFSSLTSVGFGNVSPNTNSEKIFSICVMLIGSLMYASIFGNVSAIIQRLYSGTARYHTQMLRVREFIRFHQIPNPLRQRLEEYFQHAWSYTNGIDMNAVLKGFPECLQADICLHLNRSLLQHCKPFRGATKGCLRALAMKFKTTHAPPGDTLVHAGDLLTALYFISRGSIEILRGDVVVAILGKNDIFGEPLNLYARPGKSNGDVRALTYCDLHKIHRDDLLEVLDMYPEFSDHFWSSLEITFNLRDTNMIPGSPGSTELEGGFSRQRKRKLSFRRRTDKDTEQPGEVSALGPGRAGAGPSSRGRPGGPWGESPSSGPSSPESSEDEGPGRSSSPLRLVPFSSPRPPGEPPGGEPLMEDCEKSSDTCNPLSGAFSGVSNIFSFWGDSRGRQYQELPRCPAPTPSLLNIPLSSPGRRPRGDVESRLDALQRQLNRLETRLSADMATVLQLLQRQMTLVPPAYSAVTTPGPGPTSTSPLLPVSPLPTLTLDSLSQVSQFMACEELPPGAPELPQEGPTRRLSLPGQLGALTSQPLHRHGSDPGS

SMILES | Potency [1] | Potency [2] | Potency [3] | Potency [4] | outcome [5] | outcome [6] | outcome [7] | Potency [8] | Potency [9] | Potency [10]
CCCN(CCC)CCc1cccc2c1CC(=O)N2 | inactive | inactive | inactive | inactive | inactive | inactive | inactive | inactive |  | 
O=C(CCCN1CCC(O)(c2cccc(C(F)(F)F)c2)CC1)c1ccc(F)cc1 | inactive |  | inactive | inactive | inactive | inactive |  | inactive |  | 
OC(CCN1CCCCC1)(c1ccccc1)C1CCCCC1 (stereo not drawn) | inactive | inactive | inactive | inactive | inactive | inactive | inactive | inactive |  | 
Cc1cccc(C)c1NC(=O)C(C)N (stereo not drawn) |  |  |  | inactive | inactive | inactive |  | inactive | inactive | 
CN(C)[C@@H]1C(=O)C(C(N)=O)=C(O)[C@@]2(O)C(=O)C3=C(O)c4c(O)ccc(Cl)c4[C@@H](O)[C@H]3C[C@@H]12 |  |  |  |  | inactive |  | inactive |  | inactive | 
NC1=NCC2c3ccccc3Cc3ccccc3N12 (stereo not drawn) | inactive | inactive | inactive | inactive | inactive | inactive | inactive | inactive |  | 
CN(C)CC/C=C1\c2ccccc2COc2ccccc21 | inactive |  |  | inactive | inactive |  | inactive | inactive |  | 
CC(C)[N+](C)(CCOC(=O)C1c2ccccc2Oc2ccccc21)C(C)C | inactive | inactive | inactive | inactive | inactive | inactive | inactive | inactive |  | 
COCCCC/C(=N\OCCN)c1ccc(C(F)(F)F)cc1 |  |  |  | inactive | inactive |  | inactive | inactive |  | 
C(=C\c1ccccc1)/CN1CCN(C(c2ccccc2)c2ccccc2)CC1 |  |  |  | inactive | inactive | inactive | inactive | inactive |  | 
CCCCCCCC/C=C\CCCCCCCC(=O)NCc1ccc(O)c(OC)c1 | inactive | inactive | 4.55 µM (active) |  | inactive |  | inactive | inactive |  | 12.6 µM (active)
CCOC(=O)C1=C(C)NC(C)=C(C(=O)OC)C1c1cccc(Cl)c1Cl (stereo not drawn) | inactive | inactive |  | inactive | inactive | inactive |  | inactive |  | inactive
CC(C)(C)c1ccc(C(=O)CCCN2CCC(OC(c3ccccc3)c3ccccc3)CC2)cc1 | inactive | 20.3 µM (active) | 20.3 µM (active) | inactive | inactive | inactive |  | inactive |  | 
O=C1CC2(CCCC2)CC(=O)N1CCCCN1CCN(c2ncccn2)CC1 | inactive | inactive | inactive | inactive | inactive | inactive | inactive | inactive |  | 
CC(C)NCC(O)c1cc(O)cc(O)c1 (stereo not drawn) |  |  |  | 7.08 µM (active) | inactive |  | inactive | inactive | inactive | 
CCN(CC)CC(=O)Nc1c(C)cccc1C | inactive | inactive | inactive | inactive | inactive | inactive | inactive | inactive |  | inactive
C[C@]12CC[C@@H]3c4ccc(O)cc4C[C@@H](CCCCCCCCCS(=O)CCCC(F)(F)C(F)(F)F)[C@H]3[C@@H]1CC[C@@H]2O (stereo partly drawn) |  |  |  |  | inactive |  | inactive | inactive | inactive | 
COCC(=O)O[C@]1(CCN(C)CCCc2nc3ccccc3[nH]2)CCc2cc(F)ccc2[C@@H]1C(C)C | inactive | 10.2 µM (active) | 10.2 µM (active) | inactive | inactive | inactive |  | inactive |  | 25.1 µM (active)
CCN(CC)CCNC(=O)c1ccc(NC(C)=O)cc1 | inactive | inactive | inactive | inactive | inactive |  | inactive | inactive |  | 
COc1ccc([C@@H]2Sc3ccccc3N(CCN(C)C)C(=O)[C@@H]2OC(C)=O)cc1 | inactive | inactive | inactive | inactive | inactive | inactive | inactive | inactive |  | 
C[C@@H](O)[C@H]1C(=O)N2C(C(=O)O)=C(SCCN=CN)C[C@H]12 |  |  |  |  | inactive | inactive | inactive | inactive |  | 
CC(C)(C)NCC(O)c1cc(O)cc(O)c1 (stereo not drawn) |  |  |  |  | inactive |  |  | inactive | inactive | 
CCCNC(C)C(=O)Nc1ccccc1C (stereo not drawn) |  |  |  | inactive | inactive | inactive | inactive | inactive | inactive | 
